Results taken from PubChem BioAssay (NCATS).
Records with an inconclusive call do not appear. Where a call stands in place of a potency, no number is given. Calls of active or inactive are those of the source. Unless noted, the call rests on the fitted dose curve; in most records, active means well fitted curve in the direction sought with a large enough effect; inconclusive means small, poorly fitted or top-dose-only effect, or another doubt; inactive means no such curve, though single readings can be large; an effect the other way counts as inactive or inconclusive.

Tests used:
Furin (Homo sapiens) = Furin (Homo sapiens) (UniProt P09958); assay: Furin counterscreen qHTS for Zika virus inhibitors (AID 1347149);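 further: purified recombinant full-length human furin enzyme at 5 nM; fluorescence gain from furin cutting a BOC-RVRR-AMC peptide substrate over 15 min; top concentration of the series differs between compounds; nearly all actives have a fitted effect of over 70% in size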
Sequence of Furin (Homo sapiens) (P09958 whole entry, looked up): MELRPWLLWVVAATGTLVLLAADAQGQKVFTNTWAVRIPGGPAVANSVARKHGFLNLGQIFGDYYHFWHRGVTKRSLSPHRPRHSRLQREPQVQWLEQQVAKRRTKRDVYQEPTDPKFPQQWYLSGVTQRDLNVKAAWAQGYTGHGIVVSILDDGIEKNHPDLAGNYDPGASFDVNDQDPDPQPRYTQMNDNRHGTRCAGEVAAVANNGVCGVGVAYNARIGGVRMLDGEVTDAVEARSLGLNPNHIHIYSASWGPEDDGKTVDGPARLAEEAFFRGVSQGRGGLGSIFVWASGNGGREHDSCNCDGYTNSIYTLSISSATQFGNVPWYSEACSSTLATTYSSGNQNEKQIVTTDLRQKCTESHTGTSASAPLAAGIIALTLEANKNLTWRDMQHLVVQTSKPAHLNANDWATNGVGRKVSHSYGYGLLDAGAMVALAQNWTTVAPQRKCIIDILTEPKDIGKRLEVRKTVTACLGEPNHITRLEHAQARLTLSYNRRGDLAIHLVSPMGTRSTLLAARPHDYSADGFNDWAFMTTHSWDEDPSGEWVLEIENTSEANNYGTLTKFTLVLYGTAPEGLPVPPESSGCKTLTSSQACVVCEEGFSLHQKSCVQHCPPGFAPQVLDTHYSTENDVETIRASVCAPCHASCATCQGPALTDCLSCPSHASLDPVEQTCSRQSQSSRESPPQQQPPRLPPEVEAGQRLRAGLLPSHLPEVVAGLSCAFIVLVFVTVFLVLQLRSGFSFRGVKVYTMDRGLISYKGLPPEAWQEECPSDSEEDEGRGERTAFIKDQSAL
Summary of the method: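 Counterscreen measures cleavage of 2 microM BOC-RVRR-AMC, below its ~15 microM Km, by 5 nM full-length human furin at pH 7.0 after a 15-min compound preincubation. Inhibition derives from the 15-min fluorescence increase at 37C.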

[1] = tested on: Zika virus NS2B-NS3 protease (unlinked); assay: Optimization of GU AMC qHTS for Zika virus inhibitors: Unlinked NS2B-NS3 protease assay (AID 1347151); further: nearly all actives have a fitted effect of over 80% in size
Summary of the method: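 Percent inhibition is derived from the 15-min change in AMC fluorescence, normalized against no-inhibitor and no-enzyme controls, then fitted to a 4-parameter Hill curve. Aprotinin was the intraplate control.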

[2] = Vero cells viability qHTS for Zika virus inhibitors (AID 1347167)
Summary of the method: (§1)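 qHTS titration; 24-48 h compound exposure, 37 degrees C/5% CO2; DMEM, 4% FBS; CellTiter Glo ATP luminescence.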

[3] = Tertiary RLuc qRT-PCR qHTS assay for Zika virus inhibitors (AID 1347169); further: potency means the concentration at half of the fitted maximal effect; nearly all actives have a fitted effect of over 55% in size
Summary of the method: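 Orthogonal cell-based infection assay using recombinant ZIKV-RLuc (Cambodian) in Vero cells; compound added prior to virus at MOI 1-2. Incubation lasts 48-72 hrs at 37 degrees C before live-cell Renilla substrate is added and luminescence measured.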

[4] = tested on: Zika virus NS2B-NS3 protease (linked construct); assay: Confirmatory screen NINDS AMC qHTS for Zika virus inhibitors (AID 1347152);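 further: AMC fluorescence gain from cleaved Bz-Nle-KRR-AMC substrate over 15 min; top concentration of the series differs between compounds; nearly all actives have a fitted effect of over 70% in size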
Summary of the method: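 In this dose-response qHTS, AMC release from 10 microM Bz-Nle-KRR-AMC by 1 nM linked protease is measured over 15 minutes (about 20% conversion) at pH 8.0. Percent inhibition is fitted to a 4-parameter Hill curve.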

[5] = tested on: Zika virus NS2B-NS3 protease (unlinked complex); assay: Confirmatory screen GU AMC qHTS for Zika virus inhibitors (AID 1347153); further: nearly all actives have a fitted effect of over 70% in size;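 on potency: enzyme at 25 nM with substrate at 10 µM below its Km of 18.3 µM; potency means the concentration at half of the fitted maximal effect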
Summary of the method: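 Unlinked NS2B-NS3 complex (25 nM) in 10 mM Tris-HCl pH 8.0, 0.01% Tween 20 preincubated 15 min with compound, then 10 microM Bz-Nle-KRR-AMC (Km 18.3 µM). Fluorescence change over 15 min, normalized, Hill-fitted.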

[6] = tested on: Zika virus NS2B-NS3 protease; assay: Primary screen GU AMC qHTS for Zika virus inhibitors (AID 1347154); further: nearly all actives have a fitted effect of over 70% in size
Summary of the method: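 Unlinked Zika NS2B hydrophilic domain–NS3 protease complex at 25 nM in 10 mM Tris-HCl pH 8.0, 0.01% Tween 20, with an AMC peptide substrate. Fluorescence change (340/450 nm) over 15 min at room temperature, normalized to controls, fitted to 4-parameter Hill.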

[7] = biological target: Cytochrome P450 3A4 (Homo sapiens) (UniProt P08684); assay: qHTS Assay for Inhibitors and Substrates of Cytochrome P450 3A4 (AID 884); further: potency means the concentration at half of the fitted maximal effect; nearly all actives have a fitted effect of over 50% in size
Sequence of Cytochrome P450 3A4 (Homo sapiens) (P08684 whole entry, looked up): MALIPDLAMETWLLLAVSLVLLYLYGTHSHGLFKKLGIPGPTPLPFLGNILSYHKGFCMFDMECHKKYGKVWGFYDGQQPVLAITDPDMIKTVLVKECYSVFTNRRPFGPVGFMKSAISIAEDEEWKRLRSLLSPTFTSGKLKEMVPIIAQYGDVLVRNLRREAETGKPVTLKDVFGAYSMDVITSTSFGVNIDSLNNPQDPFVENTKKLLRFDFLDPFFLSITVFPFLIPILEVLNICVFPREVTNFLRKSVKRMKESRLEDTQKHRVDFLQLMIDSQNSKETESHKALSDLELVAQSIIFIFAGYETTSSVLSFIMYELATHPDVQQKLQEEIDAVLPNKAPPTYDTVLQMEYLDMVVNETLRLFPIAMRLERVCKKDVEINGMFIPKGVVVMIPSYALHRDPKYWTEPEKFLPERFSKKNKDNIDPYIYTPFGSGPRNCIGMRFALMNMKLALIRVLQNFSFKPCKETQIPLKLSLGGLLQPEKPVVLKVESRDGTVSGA
Summary of the method: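 Luminescent readout of luciferin produced by CYP3A4 (20 nM) dealkylation of Luciferin-PPXE, 25 uM (its KM). NADPH-driven reaction ran 60 min at RT after 10 min compound preincubation; data scaled to 57 uM ketoconazole as 100% inhibition.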

[8] = biological target: Cytochrome P450 3A4 (Homo sapiens) (UniProt P08684); assay: qHTS Assay for Activators of Cytochrome P450 3A4 (AID 885); further: nearly all actives have a fitted effect of over 65% in size
Summary of the method: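 Human CYP3A4 dealkylates Luciferin-PPXE to luciferin, which luciferase detection converts to light. Substrate was at its KM (25uM), buffer 200mM KPO4, reaction 60 min at RT.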

[9] = Confirmation and Secondary Assay for Modulators of Hemoglobin Beta Chain Splicing at IVS2 654 locus (AID 910);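 further: HeLa cells stably carrying EGFP split by mutant beta-globin IVS2-654 intron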
Summary of the method: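 HeLa cells stably expressing EGFP interrupted by β-globin IVS2-654 intron, seeded overnight in Opti-MEM/2% FCS, then treated 2 days at 37 °C. Restored splicing read as total peak GFP intensity per well by laser scanning cytometry (488 nm excitation, 500–520 nm emission); 500 nM antisense PNA as control.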

[10] = Confirmation and Secondary Assay for Modulators of Hemoglobin Beta Chain Splicing at IVS2 705 locus (AID 930);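 further: HeLa cells stably expressing the EGFP-705 splicing reporter; GFP fluorescence per well restored by corrected splicing of the IVS2-705 intron in EGFP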
Summary of the method: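 HeLa IVS2-705 EGFP reporter cells, 500/well, compound 2 d at 37C; correct splicing yields fluorescent EGFP. Control: 500 nM antisense PNA. Read-out: total peak GFP intensity.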

[11] = biological target: Ubiquitin carboxyl-terminal hydrolase 1 (Homo sapiens) (UniProt O94782); assay: Inhibitors of USP1/UAF1: Pilot qHTS (AID 504865); further: potency means the concentration at half of the fitted maximal effect; nearly all actives have a fitted effect of over 35% in size
Sequence of Ubiquitin carboxyl-terminal hydrolase 1 (Homo sapiens) (O94782 whole entry, looked up): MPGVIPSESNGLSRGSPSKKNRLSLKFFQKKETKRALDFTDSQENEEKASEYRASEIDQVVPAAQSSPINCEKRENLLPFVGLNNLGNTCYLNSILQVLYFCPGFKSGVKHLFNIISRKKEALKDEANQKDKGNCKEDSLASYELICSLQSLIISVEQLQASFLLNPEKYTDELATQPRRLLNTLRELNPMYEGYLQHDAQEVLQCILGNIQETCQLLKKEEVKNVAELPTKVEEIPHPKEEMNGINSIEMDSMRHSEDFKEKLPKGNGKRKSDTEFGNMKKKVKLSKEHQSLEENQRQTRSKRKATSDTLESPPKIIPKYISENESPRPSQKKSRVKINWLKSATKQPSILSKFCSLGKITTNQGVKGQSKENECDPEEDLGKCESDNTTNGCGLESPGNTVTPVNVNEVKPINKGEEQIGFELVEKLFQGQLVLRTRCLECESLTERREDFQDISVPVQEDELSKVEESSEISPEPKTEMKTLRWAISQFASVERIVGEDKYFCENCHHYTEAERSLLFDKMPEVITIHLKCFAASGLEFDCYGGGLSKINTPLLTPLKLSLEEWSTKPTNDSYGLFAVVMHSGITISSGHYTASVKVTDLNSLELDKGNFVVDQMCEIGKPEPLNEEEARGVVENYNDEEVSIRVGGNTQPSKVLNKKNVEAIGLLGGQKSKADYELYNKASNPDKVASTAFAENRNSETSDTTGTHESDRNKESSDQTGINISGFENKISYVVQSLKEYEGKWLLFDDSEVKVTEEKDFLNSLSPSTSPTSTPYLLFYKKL
Summary of the method: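 Kinetic fluorescence assay: 1nM USP1/UAF1, 15 min compound preincubation, then 150nM Ub-Rho; 480/540 nm.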

[12] = Confirmatory screen NINDS Rhodamine qHTS for Zika virus inhibitors (AID 1347161); further: potency means the concentration at half of the fitted maximal effect; nearly all actives have a fitted effect of over 60% in size
Summary of the method: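 Enzyme (25 nM, linked NS2B-NS3) was preincubated 15 min with compound in 10 mM Tris-HCl pH 8.0, 0.01% Tween 20. Rhodamine110 substrate (1.5 microM) was then added and fluorescence read at start and after 15 min.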

[13] = tested on: Zika virus NS2B-NS3 protease (linked); assay: 384 well plate NINDS AMC confirmatory qHTS for Zika virus inhibitors (AID 1347163); conditions: Recombinant NS2B-NS3 protease, Ac-VKTGKR-AMC fluorescence; further: potency means the concentration at half of the fitted maximal effect; nearly all actives have a fitted effect of over 50% in size
Summary of the method: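 Enzyme (5, 30 or 60 nM final) first met test compounds for ~15 min. The AMC-tagged peptide Ac-VKTGKR-AMC followed at 30 microM. Fluorescence was then recorded at 25 min and scaled against no-enzyme and no-inhibitor wells.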

[14] = HepG2 cells viability qHTS for Zika virus inhibitors (AID 1347168); further: potency means the concentration at half of the fitted maximal effect
Summary of the method: as §1

[15] = Primary qHTS for small molecule stabilizers of the endoplasmic reticulum resident proteome: Secreted ER Calcium Modulated Protein (SERCaMP) assay (AID 1508630)
Summary of the method: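 The SH-SY5Y reporter protocol was run at 3 concentrations up to 38.3 uM (primary) or 11 concentrations (follow-up): 16 h compound, 100 nM thapsigargin for 4 h, then extracellular luciferase luminescence.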

[16] = biological target: Rap guanine nucleotide exchange factor 3 (Homo sapiens) (UniProt O95398); assay: Confirmatory qHTS for antagonist of cAMP-regulated guanine nucleotide exchange factor 3 (EPAC1) (AID 1645880); further: potency means the concentration at half of the fitted maximal effect; nearly all actives have a fitted effect of over 55% in size
Sequence of Rap guanine nucleotide exchange factor 3 (Homo sapiens) (O95398 whole entry, looked up): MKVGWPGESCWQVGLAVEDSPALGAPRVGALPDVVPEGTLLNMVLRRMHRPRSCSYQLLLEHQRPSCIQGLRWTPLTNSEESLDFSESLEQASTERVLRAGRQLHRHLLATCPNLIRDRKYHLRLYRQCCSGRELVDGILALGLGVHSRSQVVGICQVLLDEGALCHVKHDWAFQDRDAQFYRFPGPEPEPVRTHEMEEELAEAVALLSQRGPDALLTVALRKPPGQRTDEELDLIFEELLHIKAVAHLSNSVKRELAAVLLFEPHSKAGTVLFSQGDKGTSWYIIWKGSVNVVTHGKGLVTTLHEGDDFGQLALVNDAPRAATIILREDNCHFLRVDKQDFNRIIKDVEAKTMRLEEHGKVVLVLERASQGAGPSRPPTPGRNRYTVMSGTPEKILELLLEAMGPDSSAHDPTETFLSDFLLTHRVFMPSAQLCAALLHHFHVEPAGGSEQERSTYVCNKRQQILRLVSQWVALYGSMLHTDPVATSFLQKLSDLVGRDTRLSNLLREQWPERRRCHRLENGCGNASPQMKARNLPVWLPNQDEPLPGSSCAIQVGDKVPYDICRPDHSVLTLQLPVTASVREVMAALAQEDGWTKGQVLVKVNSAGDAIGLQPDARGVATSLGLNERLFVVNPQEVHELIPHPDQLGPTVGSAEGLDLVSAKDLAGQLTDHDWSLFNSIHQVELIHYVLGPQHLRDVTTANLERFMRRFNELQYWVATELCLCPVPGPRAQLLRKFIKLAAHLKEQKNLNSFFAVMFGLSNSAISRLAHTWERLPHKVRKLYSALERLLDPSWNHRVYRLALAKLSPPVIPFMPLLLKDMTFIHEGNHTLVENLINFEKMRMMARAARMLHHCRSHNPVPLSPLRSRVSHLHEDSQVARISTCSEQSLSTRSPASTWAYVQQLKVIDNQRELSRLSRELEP
Summary of the method: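 Released BODIPY-GDP fluoresces less than Rap1-bound BODIPY-GDP; the signal is followed at 480/540 nm at 5-min intervals over 30 min, after 5 min at room temperature. Reactions contain 100 nM EPAC1, 250 nM RAP1B-BODIPY-GDP and 50 uM GDP; results are normalized to ATA and DMSO.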

[17] = biological target: Rap guanine nucleotide exchange factor 3 (Homo sapiens) (UniProt O95398); assay: Confirmatory qHTS for agonist of cAMP-regulated guanine nucleotide exchange factor 3 (EPAC1) (AID 1645881);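 further: EPAC1 catalysed release of BODIPY-GDP from Rap1B seen as fluorescence loss; nearly all actives have a fitted effect of over 75% in size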
[18] = biological target: Rap guanine nucleotide exchange factor 4 (Homo sapiens) (UniProt Q8WZA2); assay: Confirmatory qHTS for agonist of cAMP-regulated guanine nucleotide exchange factor 4 (EPAC2) (AID 1645884);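 further: nucleotide exchange releases bodipy-GDP from Rap1 and this lowers its fluorescence; nearly all actives have a fitted effect of over 65% in size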
Sequence of Rap guanine nucleotide exchange factor 4 (Homo sapiens) (Q8WZA2 whole entry, looked up): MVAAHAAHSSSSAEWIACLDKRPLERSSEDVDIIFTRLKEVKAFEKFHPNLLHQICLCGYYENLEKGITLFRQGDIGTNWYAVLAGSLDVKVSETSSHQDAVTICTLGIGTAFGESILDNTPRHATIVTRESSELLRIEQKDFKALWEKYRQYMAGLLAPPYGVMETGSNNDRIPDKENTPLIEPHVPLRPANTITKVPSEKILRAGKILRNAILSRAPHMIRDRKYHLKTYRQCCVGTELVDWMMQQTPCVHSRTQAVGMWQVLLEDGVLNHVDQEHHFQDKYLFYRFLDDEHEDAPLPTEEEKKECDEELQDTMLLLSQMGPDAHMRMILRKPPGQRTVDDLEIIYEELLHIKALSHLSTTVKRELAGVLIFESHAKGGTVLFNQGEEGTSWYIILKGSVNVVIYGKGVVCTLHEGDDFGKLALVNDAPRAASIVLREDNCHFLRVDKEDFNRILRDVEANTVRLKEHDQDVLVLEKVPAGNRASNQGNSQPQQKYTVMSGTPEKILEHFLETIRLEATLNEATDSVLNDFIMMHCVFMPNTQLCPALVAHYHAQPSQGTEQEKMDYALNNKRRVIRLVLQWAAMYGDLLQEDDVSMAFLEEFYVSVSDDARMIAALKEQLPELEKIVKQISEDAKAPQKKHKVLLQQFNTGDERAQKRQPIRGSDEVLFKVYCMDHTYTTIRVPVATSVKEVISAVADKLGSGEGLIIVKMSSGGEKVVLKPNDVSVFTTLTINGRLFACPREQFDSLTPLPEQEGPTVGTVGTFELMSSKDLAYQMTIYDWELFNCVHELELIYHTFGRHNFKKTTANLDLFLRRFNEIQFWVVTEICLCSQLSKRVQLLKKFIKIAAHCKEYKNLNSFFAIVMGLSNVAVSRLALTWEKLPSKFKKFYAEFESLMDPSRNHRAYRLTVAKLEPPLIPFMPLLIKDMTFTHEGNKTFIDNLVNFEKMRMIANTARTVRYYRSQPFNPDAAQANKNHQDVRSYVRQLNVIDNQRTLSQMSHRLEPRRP

[19] = biological target: Rap guanine nucleotide exchange factor 4 (Homo sapiens) (UniProt Q8WZA2); assay: Confirmatory qHTS for antagonist of cAMP-regulated guanine nucleotide exchange factor 4 (EPAC2) (AID 1645885); further: nearly all actives have a fitted effect of over 25% in size
[20] = qHTS Assay for Lipid Storage Modulators (AID 1519; calls by dose curve); conditions: Drosophila S3 cells, BODIPY lipid droplet/cell ratio, laser cytometry, cells loaded with oleic acid
Summary of the method: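 Cells seeded at 5,000 per well were treated with compounds over a concentration series and loaded with oleic acid (400 uM, as added). Lipid droplet fluorescence (488 nm excitation, 500-530 nm channel) was read by laser-scanning cytometry and normalized to 20 uM Triacsin C.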

Question: Which Potency (Furin (Homo sapiens)) does the source give for `C[C@H]1O[C@@H](O[C@H]2[C@@H](O)C[C@@H](O[C@H]3[C@@H](O)C[C@H](O[C@H]4CC[C@@]5(C)[C@H](CC[C@@H]6[C@@H]5CC[C@]5(C)[C@@H](C7=CC(=O)OC7)CC[C@]65O)C4)O[C@@H]3C)O[C@@H]2C)C[C@H](O)[C@@H]1O` here?
Answer: inactive

Question: And the outcome [1]?
Answer: inactive

Question: And the Potency [2]?
Answer: inactive

Question: What about the Potency [3] of the same molecule?
Answer: 0.0537 µM (active)

Question: Which Potency (Furin (Homo sapiens)) does the source give for `COc1cc2c(cc1OCC1CCCC1)N([S+](=O)([O-])c1ccc(Oc3ccccc3)cc1)CC21CCN(CC(=O)O)CC1` here?
Answer: inactive

Question: And the Potency [4]?
Answer: inactive

Question: And the Potency [5]?
Answer: inactive

Question: Which activity change, negative = inhibition [6] does the source give for `CCCCC/C=C\C/C=C\C/C=C\C=C\[C@H](CCCC(=O)O)OO` here?
Answer: 7.53% [at 0.59 µM] (inactive)

Question: Which Potency [6] does the source give for `OC12C3C4CC5C6C4C1C6C(C53)N2CCc1cccc(F)c1` (stereo not given) here?
Answer: inactive

Question: What does the source list for `CC(C)=CCCC1(C)C=Cc2c(O)c3c(c(CC=C(C)C)c2O1)OC12C(=CC4CC1C(C)(C)OC2(C/C=C(/C)C(=O)O)C4O)C3=O` (stereo not given)?
Answer: Potency [7]: 20 µM (active); Potency [8]: inactive; Potency [9]: inactive; outcome [10]: inactive; Potency [11]: 35.5 µM (active); Potency (Furin (Homo sapiens)): inactive; Potency [5]: 17.1 µM (active); Potency [12]: 2.78 µM (active); Potency [13]: 126 µM (active); Potency [2]: inactive; Potency [14]: 18.6 µM (active); Potency [3]: 5.87 µM (active); Potency [15]: inactive; Potency [16]: 28 µM (active); outcome [17]: inactive; outcome [18]: inactive; Potency [19]: inactive

Question: With `CCCCC/C=C\C/C=C\CCCCCCCC(=O)NCCO` as the molecule, how does the activity change, negative = inhibition [6] read?
Answer: 7.86% [at 6.83 µM] (inactive)

Question: For `Cc1ccc2c(c1)Cc1c(C(=O)NN3CCCCC3)nn(-c3ccc(Cl)cc3Cl)c1-2`, which Potency [6] is on record?
Answer: inactive

Question: Which activity change, negative = inhibition ([20]; at 57.5 µM (top of the series)) does the source give for `CC1O[C@@H](O[C@@H]2C(O)C[C@H](O[C@@H]3C(O)C[C@@H](OC4CC[C@@]5(C)C6CC[C@]7(C)C(C8=CC(=O)OC8)CC[C@@]7(O)C6CC[C@@H]5C4)OC3C)OC2C)CC(O)[C@H]1O` (stereo not given in full) here?
Answer: 3.23% (inactive)

Question: What about the max response ([20]; measured here: cell count channel max response) of the same molecule?
Answer: 20.2%

Question: What about the max response ([20]; measured here: lipid channel max response) of the same molecule?
Answer: 25.7%

Question: What about the Potency (Furin (Homo sapiens)) of the same molecule?
Answer: inactive

Question: What about the outcome [1] of the same molecule?
Answer: inactive

Question: What about the Potency [2] of the same molecule?
Answer: inactive

Question: And the Potency [3]?
Answer: 0.208 µM (active)
